# Measurements: ChEMBL document CHEMBL3988442, “University of Dundee, Small-Polar-MMV Screening Library” (2021)
# For part of these data: Potency and affinity values are given separately.
# How the values were obtained:
# Parameters in all cases: scale not given: direction of the effect not stated beside the values
# [1] = target: Protein translocase subunit SecA (Escherichia coli (strain K12)) (UniProt P10408); assay: Assay to Identify E. coli SecA ATPase Inhibitors; type: functional; conditions: 30 µM
# [2] = target: T1, Ubiquitin-activating enzyme e1, putative (Leishmania donovani (strain BPK282A1)) (UniProt E9BSI1); assay: Leishmania donovani Ubiquitin Activating Enzyme (LdE1); type: functional; conditions: 30 µM
# T1 sequence (whole entry): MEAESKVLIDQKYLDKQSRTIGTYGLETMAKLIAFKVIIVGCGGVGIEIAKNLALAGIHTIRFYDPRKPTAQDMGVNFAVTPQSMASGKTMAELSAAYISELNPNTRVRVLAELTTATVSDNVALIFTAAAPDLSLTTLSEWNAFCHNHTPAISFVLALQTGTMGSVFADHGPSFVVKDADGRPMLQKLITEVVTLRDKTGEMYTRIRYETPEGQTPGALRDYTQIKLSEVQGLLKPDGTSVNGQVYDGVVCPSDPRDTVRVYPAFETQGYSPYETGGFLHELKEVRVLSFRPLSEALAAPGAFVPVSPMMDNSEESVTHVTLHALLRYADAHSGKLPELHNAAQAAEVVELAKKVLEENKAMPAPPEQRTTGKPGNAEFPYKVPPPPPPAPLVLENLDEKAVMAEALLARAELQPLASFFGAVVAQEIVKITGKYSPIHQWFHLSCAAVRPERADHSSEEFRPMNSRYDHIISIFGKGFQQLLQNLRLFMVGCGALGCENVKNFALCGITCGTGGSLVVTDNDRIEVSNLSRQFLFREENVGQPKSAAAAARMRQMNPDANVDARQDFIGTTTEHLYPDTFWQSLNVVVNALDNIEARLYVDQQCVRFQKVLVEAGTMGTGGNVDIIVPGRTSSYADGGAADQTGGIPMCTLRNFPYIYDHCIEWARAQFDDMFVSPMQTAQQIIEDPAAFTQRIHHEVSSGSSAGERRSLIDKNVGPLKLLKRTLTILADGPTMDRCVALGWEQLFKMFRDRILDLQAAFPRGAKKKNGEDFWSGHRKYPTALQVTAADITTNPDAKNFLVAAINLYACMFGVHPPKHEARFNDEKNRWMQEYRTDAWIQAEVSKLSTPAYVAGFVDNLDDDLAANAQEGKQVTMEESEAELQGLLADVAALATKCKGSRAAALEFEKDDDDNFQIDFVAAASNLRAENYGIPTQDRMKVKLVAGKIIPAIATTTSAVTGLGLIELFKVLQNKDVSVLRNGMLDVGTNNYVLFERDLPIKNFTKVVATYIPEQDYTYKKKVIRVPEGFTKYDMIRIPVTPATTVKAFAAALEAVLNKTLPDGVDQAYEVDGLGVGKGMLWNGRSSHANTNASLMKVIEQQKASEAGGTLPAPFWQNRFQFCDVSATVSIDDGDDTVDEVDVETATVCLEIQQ
# [3] = target: T2, Aspartate--tRNA(Asp/Asn) ligase (Mycobacterium tuberculosis (strain ATCC 25618 / H37Rv)) (UniProt P9WFW3); assay: Assay for Asp RNA synthetase-1 from Mycobacterium tuberculosis; type: functional; conditions: 30 µM; note: in the data most compounds retested in dose-response had high values
# T2 sequence (whole entry): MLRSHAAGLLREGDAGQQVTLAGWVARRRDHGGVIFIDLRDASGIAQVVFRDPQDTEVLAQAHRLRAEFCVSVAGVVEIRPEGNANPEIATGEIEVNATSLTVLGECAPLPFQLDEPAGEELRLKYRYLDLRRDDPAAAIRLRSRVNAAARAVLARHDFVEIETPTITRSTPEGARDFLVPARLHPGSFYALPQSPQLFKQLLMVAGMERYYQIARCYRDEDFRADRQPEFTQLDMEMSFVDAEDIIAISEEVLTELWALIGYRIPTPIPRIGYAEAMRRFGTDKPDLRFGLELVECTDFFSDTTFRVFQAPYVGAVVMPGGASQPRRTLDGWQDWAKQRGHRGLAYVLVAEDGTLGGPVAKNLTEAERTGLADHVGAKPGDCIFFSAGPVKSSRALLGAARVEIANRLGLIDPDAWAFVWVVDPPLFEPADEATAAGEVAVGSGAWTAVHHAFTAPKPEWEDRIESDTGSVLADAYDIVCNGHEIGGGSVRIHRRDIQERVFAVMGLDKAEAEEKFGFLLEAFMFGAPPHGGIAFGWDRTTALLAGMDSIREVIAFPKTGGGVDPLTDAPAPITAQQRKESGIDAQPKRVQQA
# [4] = target: AMP-activated protein kinase, AMPK (Homo sapiens) (UniProt P54646+O43741+P54619+Q9UGJ0+Q9Y478+Q13131+Q9UGI9); assay: AMP-dependent Kinase enzyme assay. An in vitro enzyme assay that detects ADP turnover that is directly proportional to AMPK activity. This uses naive AMPK that is activated during the assay with MK-8722; type: functional; conditions: 30 µM
# [5] = target: Sialic acid-binding Ig-like lectin 9 (Homo sapiens) (UniProt Q9Y336); assay: Hs-Siglec9 ALPHAscreen SOP 20170721; conditions: 10 µM
# Trypanosoma cruzi = assay: Trypanosoma cruzi phosphomannomutase and mannose-1-phosphate guanylyltransferase assay; type: functional; conditions: 10 µM
# [6] = target: T3, Arginase-2, mitochondrial (Homo sapiens) (UniProt P78540); assay: in vitro enzyme assay to detect the production of urea directly proportional to the activity of Arginase II; type: functional; conditions: 33.3 µM; note: in the data most compounds retested in dose-response had high values
# T3 sequence (whole entry): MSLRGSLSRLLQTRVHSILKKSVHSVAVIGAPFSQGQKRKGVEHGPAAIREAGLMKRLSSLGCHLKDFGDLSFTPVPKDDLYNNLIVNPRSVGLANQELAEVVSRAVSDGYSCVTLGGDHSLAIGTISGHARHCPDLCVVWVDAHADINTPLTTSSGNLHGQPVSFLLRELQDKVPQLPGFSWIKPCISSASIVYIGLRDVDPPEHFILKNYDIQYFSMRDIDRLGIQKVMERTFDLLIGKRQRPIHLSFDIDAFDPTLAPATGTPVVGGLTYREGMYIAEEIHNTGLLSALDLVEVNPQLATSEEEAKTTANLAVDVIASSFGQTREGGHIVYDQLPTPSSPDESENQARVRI
# [7] = target: T4, Proteasome subunit beta (Trypanosoma cruzi) (UniProt O96673); assay: Trypanosoma cruzi proteasome chymotrypsin-like activity (TcProtChymo) assay.; note: in the data most compounds retested in dose-response had high values; type: functional; conditions: 9.37 µM
# T4 sequence (whole entry): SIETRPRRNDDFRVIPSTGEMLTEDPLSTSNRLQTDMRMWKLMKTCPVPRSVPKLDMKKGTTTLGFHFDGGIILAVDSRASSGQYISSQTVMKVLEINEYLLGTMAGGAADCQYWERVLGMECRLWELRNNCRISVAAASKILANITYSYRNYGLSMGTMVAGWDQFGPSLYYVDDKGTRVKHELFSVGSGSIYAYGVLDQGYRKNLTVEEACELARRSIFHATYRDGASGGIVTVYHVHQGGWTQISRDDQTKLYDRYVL
# Homo sapiens = organism: Homo sapiens; assay: To identify inhibition of the IFN signalling (Jak-Stat) pathway via expression of an eGFP reporter gene under the control of an IFN-stimulated response element (ISRE) containing MxA promoter.; type: functional; conditions: 30 µM
# [8] = target: Shiga toxin 2 (Escherichia coli O157:H7) (UniProt P09385+P09386); assay: E. coli 0.157:H7 Shiga Toxin SOP - stx2 screening assay; type: functional; conditions: 30 µM
# [9] = target: T5, Tyrosyl-tRNA synthetase, putative (Trypanosoma cruzi (strain CL Brener)) (UniProt Q4DSP6); assay: Trypanosoma cruzi tyrosyl tRNA synthetase (TcYRS) _High Tyrosine SOP; type: functional; conditions: 30 µM; note: in the data most compounds retested in dose-response had high values
# T5 sequence (whole entry): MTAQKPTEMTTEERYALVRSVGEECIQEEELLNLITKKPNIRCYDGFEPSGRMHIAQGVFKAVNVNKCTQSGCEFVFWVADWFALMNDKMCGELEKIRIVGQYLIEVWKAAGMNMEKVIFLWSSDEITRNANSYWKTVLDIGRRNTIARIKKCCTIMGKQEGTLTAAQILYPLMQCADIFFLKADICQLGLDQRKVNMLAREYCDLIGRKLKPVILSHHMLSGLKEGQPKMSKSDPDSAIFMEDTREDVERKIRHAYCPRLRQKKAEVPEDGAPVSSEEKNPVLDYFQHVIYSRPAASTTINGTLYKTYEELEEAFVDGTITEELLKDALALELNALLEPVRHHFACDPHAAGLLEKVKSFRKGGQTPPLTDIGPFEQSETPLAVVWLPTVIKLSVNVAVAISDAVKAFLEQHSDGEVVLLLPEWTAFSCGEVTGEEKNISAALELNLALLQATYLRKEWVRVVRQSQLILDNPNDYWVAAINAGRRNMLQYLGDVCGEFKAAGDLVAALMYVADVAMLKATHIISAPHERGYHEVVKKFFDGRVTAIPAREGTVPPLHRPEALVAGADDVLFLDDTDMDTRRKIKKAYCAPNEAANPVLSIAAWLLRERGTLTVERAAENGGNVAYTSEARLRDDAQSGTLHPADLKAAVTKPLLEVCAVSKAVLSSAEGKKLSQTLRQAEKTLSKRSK
# [10] = target: T5, Tyrosyl-tRNA synthetase, putative (Trypanosoma cruzi (strain CL Brener)); assay: Trypanosoma cruzi tyrosyl tRNA synthetase (TcYRS) SOP; type: functional; conditions: 30 µM
# [11] = target: Chromo domain-containing protein 1 (Saccharomyces cerevisiae (strain ATCC 204508 / S288c) (Baker's yeast)) (UniProt P32657); assay: ScCHD-1 Enzyme Inhibition Assay; type: functional; conditions: 30 µM; note: in the data most compounds retested in dose-response had high values
# Chain of Chromo domain-containing protein 1 (Saccharomyces cerevisiae (strain ATCC 204508 / S288c) (Baker's yeast)) (P32657 whole entry, the tested form may be a part): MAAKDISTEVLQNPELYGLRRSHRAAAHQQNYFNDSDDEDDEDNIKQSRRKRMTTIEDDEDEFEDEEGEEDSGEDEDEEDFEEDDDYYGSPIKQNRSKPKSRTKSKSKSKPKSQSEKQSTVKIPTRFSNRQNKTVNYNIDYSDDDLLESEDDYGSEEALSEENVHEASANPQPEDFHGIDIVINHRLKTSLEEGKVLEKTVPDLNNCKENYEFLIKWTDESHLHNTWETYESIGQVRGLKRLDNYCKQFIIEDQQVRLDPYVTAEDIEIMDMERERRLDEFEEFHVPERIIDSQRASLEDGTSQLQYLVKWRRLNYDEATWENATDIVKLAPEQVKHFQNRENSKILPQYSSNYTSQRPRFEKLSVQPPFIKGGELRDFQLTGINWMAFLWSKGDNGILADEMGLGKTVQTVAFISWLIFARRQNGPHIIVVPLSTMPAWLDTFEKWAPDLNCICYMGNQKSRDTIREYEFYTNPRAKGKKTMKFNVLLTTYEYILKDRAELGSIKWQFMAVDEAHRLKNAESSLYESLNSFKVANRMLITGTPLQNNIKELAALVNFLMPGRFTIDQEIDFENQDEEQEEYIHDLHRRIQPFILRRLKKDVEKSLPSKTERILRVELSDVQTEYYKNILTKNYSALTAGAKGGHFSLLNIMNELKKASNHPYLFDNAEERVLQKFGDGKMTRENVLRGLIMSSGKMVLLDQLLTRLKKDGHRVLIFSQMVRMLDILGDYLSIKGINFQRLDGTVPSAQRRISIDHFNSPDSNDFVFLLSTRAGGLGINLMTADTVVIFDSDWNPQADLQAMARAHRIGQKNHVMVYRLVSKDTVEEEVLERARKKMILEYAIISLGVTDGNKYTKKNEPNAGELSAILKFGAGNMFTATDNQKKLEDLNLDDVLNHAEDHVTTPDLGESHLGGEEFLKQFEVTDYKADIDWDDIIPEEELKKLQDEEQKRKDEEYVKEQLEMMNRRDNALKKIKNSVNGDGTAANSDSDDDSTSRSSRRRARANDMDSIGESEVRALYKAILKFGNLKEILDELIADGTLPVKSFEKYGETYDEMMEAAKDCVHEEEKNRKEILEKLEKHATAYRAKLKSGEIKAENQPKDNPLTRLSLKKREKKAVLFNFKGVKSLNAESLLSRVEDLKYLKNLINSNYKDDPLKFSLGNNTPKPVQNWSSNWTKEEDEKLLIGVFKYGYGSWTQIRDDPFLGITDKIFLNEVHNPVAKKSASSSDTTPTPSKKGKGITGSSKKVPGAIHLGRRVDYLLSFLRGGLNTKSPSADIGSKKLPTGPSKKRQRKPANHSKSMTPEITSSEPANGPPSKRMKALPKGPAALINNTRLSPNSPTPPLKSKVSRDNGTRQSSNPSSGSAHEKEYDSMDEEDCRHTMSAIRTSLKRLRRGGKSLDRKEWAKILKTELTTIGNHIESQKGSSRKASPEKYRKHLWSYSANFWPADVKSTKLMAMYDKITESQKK
# Chain of Sialic acid-binding Ig-like lectin 9 (Homo sapiens) (Q9Y336 whole entry): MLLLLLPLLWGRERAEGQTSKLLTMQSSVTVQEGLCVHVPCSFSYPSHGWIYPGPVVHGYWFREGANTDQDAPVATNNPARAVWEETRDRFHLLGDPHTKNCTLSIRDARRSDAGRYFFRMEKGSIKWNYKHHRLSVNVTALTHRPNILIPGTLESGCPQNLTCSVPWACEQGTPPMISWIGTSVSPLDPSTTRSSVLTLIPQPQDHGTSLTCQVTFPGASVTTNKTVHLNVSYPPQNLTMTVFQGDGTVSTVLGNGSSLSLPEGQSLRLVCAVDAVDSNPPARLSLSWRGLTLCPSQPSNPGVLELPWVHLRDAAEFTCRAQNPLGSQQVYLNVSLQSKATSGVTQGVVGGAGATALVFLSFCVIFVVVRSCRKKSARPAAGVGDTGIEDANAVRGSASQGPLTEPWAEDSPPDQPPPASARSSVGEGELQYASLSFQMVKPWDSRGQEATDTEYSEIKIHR
# Chain of Protein translocase subunit SecA (Escherichia coli (strain K12)) (P10408 whole entry): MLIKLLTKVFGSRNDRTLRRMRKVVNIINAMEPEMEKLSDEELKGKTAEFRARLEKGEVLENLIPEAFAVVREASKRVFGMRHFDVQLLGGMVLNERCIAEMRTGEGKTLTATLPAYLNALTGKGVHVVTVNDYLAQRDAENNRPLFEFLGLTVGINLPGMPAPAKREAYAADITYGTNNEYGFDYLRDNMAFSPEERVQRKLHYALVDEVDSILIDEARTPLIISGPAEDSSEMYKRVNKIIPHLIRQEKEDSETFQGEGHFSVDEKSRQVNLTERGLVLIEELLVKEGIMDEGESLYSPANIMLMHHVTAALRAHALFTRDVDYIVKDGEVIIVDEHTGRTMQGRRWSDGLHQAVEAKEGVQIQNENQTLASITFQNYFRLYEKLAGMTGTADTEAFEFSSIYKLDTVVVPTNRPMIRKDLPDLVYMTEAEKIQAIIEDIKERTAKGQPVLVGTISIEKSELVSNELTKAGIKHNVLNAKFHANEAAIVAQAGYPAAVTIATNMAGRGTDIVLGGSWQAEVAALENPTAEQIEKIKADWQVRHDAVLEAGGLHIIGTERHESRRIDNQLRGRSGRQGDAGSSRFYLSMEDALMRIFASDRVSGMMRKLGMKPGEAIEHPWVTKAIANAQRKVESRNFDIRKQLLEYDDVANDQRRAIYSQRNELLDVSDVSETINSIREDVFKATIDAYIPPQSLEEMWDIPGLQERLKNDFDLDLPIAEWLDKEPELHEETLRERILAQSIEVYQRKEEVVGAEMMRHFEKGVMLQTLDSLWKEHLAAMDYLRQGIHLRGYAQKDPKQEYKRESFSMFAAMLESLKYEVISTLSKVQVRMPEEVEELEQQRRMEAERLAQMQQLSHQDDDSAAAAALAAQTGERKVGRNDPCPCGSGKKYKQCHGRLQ
SMILES,Percent Effect [1] [%],Percent Effect [2] [%],Percent Effect [3] [%],Percent Effect [4] [%],Percent Effect [5] [%],Percent Effect (Trypanosoma cruzi) [%],Percent Effect [6] [%],Percent Effect [7] [%],Percent Effect (Homo sapiens) [%],Percent Effect [8] [%],Percent Effect [9] [%],Percent Effect [10] [%],Percent Effect [11] [%]
O=C(NCC1CC1)[C@H]1C[C@@H]2[C@@H](C1)OCCN2Cc1cccnc1,-2.08,-5.33,-0.291,6.97,0.812,-1.93,-52.5,-2.73,9.72,-7.08,-1.04,-5,4.12
Cc1nc(C2(NCC(=O)NC(=O)NCc3cccs3)CCCCC2)no1,-4.13,15.8,-4.16,-2.76,-3.65,2.82,-3.55,-0.479,7.32,5.13,2.13,15.6,-4.77
Cc1nnc([C@H]2CC[C@@H]3[C@@H](CCN3Cc3c(C)noc3C)O2)o1,-0.00919,8,2.12,3.84,-0.659,-5.79,-54.3,11.4,-18.2,-1.17,6.25,22.5,-6.76
